Screening data from PubChem BioAssay.
Hits are enriched below; roughly 1.6% of the tested compounds scored in any of these assays.
HTR2A ag: agonists of mouse serotonin 5-HT2A receptor (HTR2A); P35363; activation, % at 7.6 µM; CHO-K1 mHTR2A beta-arrestin complementation, luminescence; percent of 30 µM serotonin response; hit rate 0.66% among 360,000;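 active means activation above a run cutoff, the mean activation of all tested compounds plus 3 SD, cut at about 14% in these data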;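 further: 0% = plate median of compound wells and 100% = 30 µM serotonin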
MOR-DOR ag: agonists of human mu-delta opioid receptor heterodimerization; P35372+P41143; cells, OPRM1-OPRD1 heterodimerization, luminescence; activation, % at 9.3 µM; hit rate 0.3% among 340,000; AID 504326;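 further: 0% = vehicle-treated cells and 100% = reference agonist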
HTR5A ag: counter-screen for OPRM1-OPRD1 agonists: human HTR5A agonism; P47898; HTR5A agonist assay, luminescence, cell-based; activation, % at 9.3 µM; hit rate 0.61% among 340,000; in the data active means activation mostly above about 9.5%, no sharp cut-off; inactive means mostly below about 7.6%;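 further: 0% = cells with vehicle only and 100% = reference agonist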
Target sequence (P47898 whole entry, looked up): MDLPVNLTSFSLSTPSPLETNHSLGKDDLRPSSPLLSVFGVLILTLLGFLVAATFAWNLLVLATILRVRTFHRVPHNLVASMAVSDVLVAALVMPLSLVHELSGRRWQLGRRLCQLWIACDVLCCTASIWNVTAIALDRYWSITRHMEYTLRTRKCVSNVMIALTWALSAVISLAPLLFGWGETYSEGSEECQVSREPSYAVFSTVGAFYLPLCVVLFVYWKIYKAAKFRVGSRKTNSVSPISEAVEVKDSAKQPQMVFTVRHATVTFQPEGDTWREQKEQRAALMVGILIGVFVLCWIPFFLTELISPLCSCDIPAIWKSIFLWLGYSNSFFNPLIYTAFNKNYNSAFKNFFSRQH
HTR5A inv ctr: HTR5A inverse agonism, opioid heterodimer counter-screen; P47898; HTR5A cell line, luminescence; hit rate 0.083% among 340,000; inhibition, % at 9.3 µM; AID 504634; in the data active means inhibition mostly above about 23%, no sharp cut-off; inactive means mostly below about 18%;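 further: 0% = cells with DMSO and 100% = no-cell wells with DMSO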
MOR-DOR inv ag: inverse agonists of human mu-delta opioid receptor heterodimerization; P35372+P41143; cell-based MOR-DOR heterodimer luminescence, inverse agonism; inhibition, % at 9.3 µM; hit rate 0.21% among 340,000; in the data active means inhibition above about 22%, passing the limit was not always enough;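 further: 0% = cells with DMSO and 100% = wells without cells with DMSO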
OPRM1-D1 ag cf: OPRM1-OPRD1 heterodimer agonism, confirmation. shares compounds with MOR-DOR ag. cells, MOR-DOR heterodimerization, luminescence complementation. activation, % at 9.3 µM. hit rate 45% among 830. AID 504904;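 further: 0% = vehicle-treated cells and 100% = reference agonist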
HTR5A ag ctr2: activates human HTR5A in OPRM1-OPRD1 agonist counter-screen | shares compounds with MOR-DOR ag | HTR5A agonist counterscreen, cell luminescence | activation, % at 9.3 µM | hit rate 8% among 830 | AID 504905; in the data active means activation above about 17%;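 further: 0% = vehicle-treated cells and 100% = reference agonist response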
* marks the source's active call; other numbers are inactive results; i = inactive; . = no result shown. Unless noted, no stated cut-off is given here; in the data, active means activation above about 18%; inactive means the rest.

SMILES	HTR2A ag	MOR-DOR ag	HTR5A ag	HTR5A inv ctr	MOR-DOR inv ag	others
COc1cc(C(=O)NCC(c2cccs2)N(C)C)cc(Cl)c1OC(C)C (stereo not drawn)	-8	48*	-2	4	-244	OPRM1-D1 ag cf=4;HTR5A ag ctr2=-1
CSc1ncnc2c1ncn2CCCN1CCN(c2ccccn2)CC1	-18	.	.	.	.
Clc1cccc(Cl)c1CSc1nnc(-c2ccncc2)s1	1	21*	2	4	-105	OPRM1-D1 ag cf=8;HTR5A ag ctr2=5
CC1(C(=O)NS(=O)(=O)c2ccc(Cl)s2)CCN1C(=O)C1(c2ccccc2)CCCC1 (stereo not drawn)	6	.	.	.	.
CCOc1cc(OCC)cc(C(=O)N2CCC[C@H]2C(=O)N2CCC[C@H]2C(=O)NCc2cccc(OC)c2)c1	1	.	.	.	.
CCc1nnc(NC(=O)c2nc(S(=O)(=O)Cc3ccccc3)ncc2Cl)s1	2	5	8	-31	-24
Nc1nc(CN2CCN(Cc3ccccc3)CC2)nc(Nc2ccccc2)n1	-6	2	3	6	-9
CN(C)C(CNC(=O)c1cc2ccccc2o1)c1ccco1 (stereo not drawn)	-11	22*	5	-12	-93	OPRM1-D1 ag cf=147*;HTR5A ag ctr2=0
CCN1CC(CN(C)Cc2cn(-c3ccc(C)cc3)nc2-c2ccc(F)cc2)CC1=O (stereo not drawn)	-2	3	1	-4	-18
COC(=O)CCCC1=CC2=CC(=O)C(C)(OC(=O)c3cccs3)C(=O)C2=CN1CCN1CCOCC1 (stereo not drawn)	0	-1	7	-14	4
O=c1c2c(n3nnnc3n1-c1ccccc1)-c1ccccc1CC21CCCC1	2	0	10	-16	-1
COc1ccc(Br)cc1CN1CCN(c2ncccn2)CC1	0	-1	-1	3	3
CC(COc1ccccc1)N1CCC(CO)(CCc2ccccc2)CC1 (stereo not drawn)	-8	176*	2	-6	i	OPRM1-D1 ag cf=0;HTR5A ag ctr2=0
O=S(=O)(NCCSc1nnc(-c2ccco2)n1-c1ccccc1)c1ccccc1	5	19*	2	-14	-78	OPRM1-D1 ag cf=1;HTR5A ag ctr2=15
CCc1ccc2nc(N(CCCN(C)C)C(=O)c3ccc(S(=O)(=O)N(C)C4CCCCC4)cc3)sc2c1	-13	19*	2	-25	-106	OPRM1-D1 ag cf=50*;HTR5A ag ctr2=3
Cc1ccc(C(=O)Nc2ccc(Nc3ccccc3)cc2)cc1C	1	1	1	7	-8
CCOC(=O)C1(Cc2ccccc2)CCN(Cc2cccn2-c2nccs2)CC1	-7	27*	-2	5	-192	OPRM1-D1 ag cf=224*;HTR5A ag ctr2=6
COCCN1C[C@@H](CO)O[C@@H](n2cnc3c(NC(C)C)ncnc32)C1	14	.	.	.	.
CCOc1ccc(NC(=S)N2CCN(S(=O)(=O)c3ccccc3)CC2)cc1	3	31*	-4	11	-128	OPRM1-D1 ag cf=1;HTR5A ag ctr2=-1
COC(=O)c1ccc2nc(-c3ccccc3)c(Cc3ccccc3OC)n2c1	-2	.	.	.	.
Cn1c(=O)c2[nH]c(=O)[nH]c2n(C)c1=O	0	-2	-1	18	9
Cc1ccccc1NC(=O)Nc1nnc([C@@H]2C[C@H](O)[C@@H](CO)O2)s1	1	.	.	.	.
COc1cccc(CNCCc2c[nH]c3ccccc23)c1OCc1ccccc1	0	18*	10	-45	-99	OPRM1-D1 ag cf=27*;HTR5A ag ctr2=8
CSCCC(=O)N1CCC(CCC(=O)NC2CC2)CC1	0	0	0	10	0
CCC(c1nnnn1-c1c(C)cccc1C)N1CCN(c2ccccn2)CC1 (stereo not drawn)	-4	.	.	.	.
SMILES	HTR2A ag	MOR-DOR ag	HTR5A ag	HTR5A inv ctr	MOR-DOR inv ag	others
O=C(Nc1cccnc1)c1sc(Nc2ccccc2F)nc1-c1ccccc1	-4	21*	-1	-32	-111	OPRM1-D1 ag cf=5;HTR5A ag ctr2=5
OCC1(CCc2ccccc2)CCN(Cc2cc(Cl)ccc2O)CC1	-8	3	4	3	-13
CCOC(=O)c1c(C)[nH]c(O)c1C=Nc1ccc(Cl)cc1	0	39*	-3	8	-236	OPRM1-D1 ag cf=13;HTR5A ag ctr2=2
COc1ccc(-c2nc(CN3CCC(C(=O)NCC4CCCO4)CC3)c(C)o2)cc1OC (stereo not drawn)	1	30*	2	-9	-149	OPRM1-D1 ag cf=23*;HTR5A ag ctr2=3
CCn1c(=O)c(C(=O)NCc2cccnc2)c(O)c2ccccc21	-1	19*	-1	2	-111	OPRM1-D1 ag cf=29*;HTR5A ag ctr2=0
O=c1oc2ccccc2nc1/C=C(\O)c1ccccc1	2	.	.	.	.
CC(=O)NC1=NC(=O)/C(=C/c2cc(C)n(-c3ccc(NC(C)=O)cc3)c2C)S1	4	60*	-3	-47	-312	OPRM1-D1 ag cf=14;HTR5A ag ctr2=4
CCOC(=O)C1=CCN(S(=O)(=O)c2ccc(C)cc2)C1c1ccc(C(C)C)cc1 (stereo not drawn)	-2	.	.	.	.
CC1Oc2ccc(C#N)cc2N(Cc2ccc(F)cc2)C1=O (stereo not drawn)	2	.	.	.	.
COc1ccccc1N1CCN(C(=O)c2sc3nc(C)nc(N4CCN(c5ccccn5)CC4)c3c2C)CC1	0	109*	16	-42	i	OPRM1-D1 ag cf=134*;HTR5A ag ctr2=-3
O=C(O)c1ccc(CNS(=O)(=O)c2ccc3ccccc3c2)cc1	5	0	9.9*	-26	4
O=C(CNc1ccc2ccccc2c1)N/N=C/c1ccc([N+](=O)[O-])o1	4	38*	9.3*	-22	-186	OPRM1-D1 ag cf=6;HTR5A ag ctr2=7
O=S(=O)(N/N=C/c1c(F)cccc1Cl)c1ccccc1	7	-4	3	-9	17
Cc1oc(-c2cccc(F)c2)nc1CN(Cc1ccccc1)C[C@@H]1CCC(=O)N1	3	29*	2	-17	-134	OPRM1-D1 ag cf=11;HTR5A ag ctr2=3
CN(C)CCCN(C(=O)c1ccc(Br)s1)c1nc2cc3c(cc2s1)OCCO3	-11	35*	1	-2	-183	OPRM1-D1 ag cf=93*;HTR5A ag ctr2=0
Cc1ccc(S(=O)(=O)N2[C@@H](c3ccc(C(C)(C)C)cc3)C(C(=O)O)=CC[C@H]2c2cccs2)cc1	7	26*	2	-6	-124	OPRM1-D1 ag cf=24*;HTR5A ag ctr2=14
CCOC(=O)C1(CC2CCCCO2)CCN(Cc2cccnc2)CC1 (stereo not drawn)	2	-2	1	-2	8
OC(c1ccc(F)c(F)c1)c1nc(-c2cccc(F)c2)cs1 (stereo not drawn)	0	.	.	.	.
COC(=O)C[C@@H]1C=C[C@@H](NS(=O)(=O)c2ccccc2OC)[C@@H](CO)O1	1	.	.	.	.
O=C(c1ccccn1)N(Cc1cccs1)C1(C(=O)NC2CCCCC2)CCCCC1	3	28*	-3	9	-132	OPRM1-D1 ag cf=0;HTR5A ag ctr2=3
